From PMC7862700, “An all-to-all approach to the identification of sequence-specific readers for epigenetic DNA modifications on cytosine” come the findings set out here.

Holding throughout (assay): DAPPL (digital affinity profiling via proximity ligation, sequencing); 10 mM Tris-HCl pH 7.5, 50 mM NaCl, 1 mM DTT, 4% glycerol, room temperature, 30 min; GST-TFs on glutathione beads, 16-mer random dsDNA library, 0.1% formaldehyde crosslink after washing; high values mean tight binding
Common to all, as to details: protein: recombinant; tags: N-terminal GST; dsDNA, one strand shown

The target in one experiment is T1, ERF (Homo sapiens, UniProt P50548 1-548).
T1 sequence: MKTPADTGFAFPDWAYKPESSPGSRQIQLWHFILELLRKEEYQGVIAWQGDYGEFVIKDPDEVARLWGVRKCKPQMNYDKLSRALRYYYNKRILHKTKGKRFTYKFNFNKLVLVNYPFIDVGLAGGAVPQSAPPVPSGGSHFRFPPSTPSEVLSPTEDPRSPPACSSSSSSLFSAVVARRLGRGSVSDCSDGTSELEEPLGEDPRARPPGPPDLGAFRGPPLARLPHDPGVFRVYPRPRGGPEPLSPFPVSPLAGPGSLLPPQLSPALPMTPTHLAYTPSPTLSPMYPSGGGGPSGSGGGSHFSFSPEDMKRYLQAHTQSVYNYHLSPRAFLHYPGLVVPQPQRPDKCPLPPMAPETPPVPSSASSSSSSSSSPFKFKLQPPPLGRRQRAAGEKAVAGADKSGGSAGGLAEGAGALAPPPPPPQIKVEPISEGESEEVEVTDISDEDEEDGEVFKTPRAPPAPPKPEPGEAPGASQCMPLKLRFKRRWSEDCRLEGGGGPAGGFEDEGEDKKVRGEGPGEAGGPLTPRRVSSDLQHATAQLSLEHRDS
The method, boiled down:
(§1)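 A tag-only sample was pooled with DNA-barcoded human transcription factors that had been expressed in yeast as GST fusions and captured on glutathione beads. The pools were incubated for 30 min at room temperature with 200 nmole of a random double-stranded 16-mer DNA library in Tris/NaCl/DTT/glycerol buffer, then washed, crosslinked with 0.1% formaldehyde, proximity-ligated (BsaI/T4 ligase, 1 h, 37 °C), PCR-amplified and sequenced on an Illumina NextSeq500. Binding signal is each hexamer's read frequency for a factor divided by its frequency for the tag-only sample.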

The next experiment deals with T2, ETV3L (Homo sapiens, UniProt Q6ZN32 1-361).
T2 sequence: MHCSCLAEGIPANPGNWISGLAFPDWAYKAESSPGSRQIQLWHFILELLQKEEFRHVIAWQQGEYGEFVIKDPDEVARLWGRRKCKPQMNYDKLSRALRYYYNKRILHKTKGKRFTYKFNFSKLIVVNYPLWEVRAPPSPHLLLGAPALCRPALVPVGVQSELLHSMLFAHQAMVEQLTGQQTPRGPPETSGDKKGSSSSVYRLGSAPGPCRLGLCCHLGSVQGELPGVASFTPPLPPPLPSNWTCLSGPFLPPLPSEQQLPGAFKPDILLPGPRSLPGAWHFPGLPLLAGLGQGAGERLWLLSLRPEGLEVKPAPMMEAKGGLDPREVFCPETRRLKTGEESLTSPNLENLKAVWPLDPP
The gist of the method: as §1

The next experiment addresses T3, ETS2 (Homo sapiens, UniProt P15036 1-469).
T3 sequence: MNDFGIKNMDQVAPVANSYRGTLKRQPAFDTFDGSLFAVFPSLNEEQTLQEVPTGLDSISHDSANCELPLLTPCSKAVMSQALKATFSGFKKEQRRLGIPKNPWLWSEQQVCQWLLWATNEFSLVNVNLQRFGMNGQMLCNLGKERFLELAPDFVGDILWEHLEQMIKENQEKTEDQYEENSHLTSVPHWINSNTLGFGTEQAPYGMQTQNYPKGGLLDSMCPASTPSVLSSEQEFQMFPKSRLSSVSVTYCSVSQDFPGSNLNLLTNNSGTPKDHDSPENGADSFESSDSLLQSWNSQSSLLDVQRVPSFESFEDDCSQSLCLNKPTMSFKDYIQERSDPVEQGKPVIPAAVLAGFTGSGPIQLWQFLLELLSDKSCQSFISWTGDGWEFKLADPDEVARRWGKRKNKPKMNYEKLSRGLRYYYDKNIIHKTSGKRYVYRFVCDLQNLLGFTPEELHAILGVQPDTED
The gist of the method:
as §1

The next experiment concerns the target T4, SPDEF (Homo sapiens, UniProt O95238 1-335).
T4 sequence: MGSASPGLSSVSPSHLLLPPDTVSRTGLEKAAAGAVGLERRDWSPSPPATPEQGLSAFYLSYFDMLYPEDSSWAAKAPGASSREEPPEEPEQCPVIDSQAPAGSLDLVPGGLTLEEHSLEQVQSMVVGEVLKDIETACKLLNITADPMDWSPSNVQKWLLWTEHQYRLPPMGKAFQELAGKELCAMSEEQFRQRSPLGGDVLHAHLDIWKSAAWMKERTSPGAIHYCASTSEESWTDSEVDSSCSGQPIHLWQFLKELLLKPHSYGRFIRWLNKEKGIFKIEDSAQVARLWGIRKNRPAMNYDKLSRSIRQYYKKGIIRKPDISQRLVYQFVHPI
The method, boiled down: as §1

Another experiment has as its target T5, ETV7 (Homo sapiens, UniProt Q9Y603 1-341).
T5 sequence: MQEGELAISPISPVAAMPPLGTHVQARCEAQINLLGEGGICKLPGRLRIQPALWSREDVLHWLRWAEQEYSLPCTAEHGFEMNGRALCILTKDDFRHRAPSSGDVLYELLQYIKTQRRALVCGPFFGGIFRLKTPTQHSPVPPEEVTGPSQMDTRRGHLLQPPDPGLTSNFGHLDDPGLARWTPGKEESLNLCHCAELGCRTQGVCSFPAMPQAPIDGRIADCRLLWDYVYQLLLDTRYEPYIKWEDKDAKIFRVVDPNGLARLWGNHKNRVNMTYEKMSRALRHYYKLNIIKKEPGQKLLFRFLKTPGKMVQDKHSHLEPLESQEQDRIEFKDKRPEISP
The method, boiled down:
as §1

For a further experiment, the target named is T6, ELF5 (Homo sapiens, UniProt Q9UKW6-2 1-255).
T6 sequence: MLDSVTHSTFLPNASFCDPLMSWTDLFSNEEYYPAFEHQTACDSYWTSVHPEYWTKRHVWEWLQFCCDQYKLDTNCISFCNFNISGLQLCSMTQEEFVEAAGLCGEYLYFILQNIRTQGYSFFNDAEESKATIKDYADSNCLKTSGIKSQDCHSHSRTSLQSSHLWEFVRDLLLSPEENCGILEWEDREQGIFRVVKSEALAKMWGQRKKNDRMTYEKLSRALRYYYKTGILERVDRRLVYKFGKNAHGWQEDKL
The method, boiled down:
as §1

A further experiment deals with T7, ETV3 (Homo sapiens, UniProt P41162-2 1-143).
T7 sequence: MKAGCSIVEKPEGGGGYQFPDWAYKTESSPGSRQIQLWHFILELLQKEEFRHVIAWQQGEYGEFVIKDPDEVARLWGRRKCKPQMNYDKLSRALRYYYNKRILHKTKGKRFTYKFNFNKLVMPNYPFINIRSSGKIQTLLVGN
The method, boiled down: as §1

Another experiment has as its target ETV6 (Homo sapiens, UniProt P41212 1-452). The gist of the method:
as §1

ETV6, sequence (P41212 whole entry): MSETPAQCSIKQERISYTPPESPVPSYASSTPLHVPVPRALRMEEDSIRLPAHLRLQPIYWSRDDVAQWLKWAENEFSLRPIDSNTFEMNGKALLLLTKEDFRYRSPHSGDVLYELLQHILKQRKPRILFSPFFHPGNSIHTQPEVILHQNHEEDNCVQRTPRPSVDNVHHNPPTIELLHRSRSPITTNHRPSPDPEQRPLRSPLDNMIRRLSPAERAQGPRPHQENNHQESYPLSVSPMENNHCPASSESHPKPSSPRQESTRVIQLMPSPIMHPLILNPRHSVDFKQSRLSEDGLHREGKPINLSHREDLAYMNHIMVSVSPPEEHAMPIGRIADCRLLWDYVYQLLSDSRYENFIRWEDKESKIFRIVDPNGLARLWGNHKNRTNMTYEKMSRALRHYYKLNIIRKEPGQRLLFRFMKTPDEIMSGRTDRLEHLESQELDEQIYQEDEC

In the case of CTACGT, the binding signal in the experiment with ERF is 1.24 fold enrichment (6-mer frequency, TF over GST control); in the experiment with ETV3L, 1.29 fold enrichment (6-mer frequency, TF over GST control); in the experiment with ETS2, 1.12 fold enrichment (6-mer frequency, TF over GST control); with SPDEF it was 1.12 fold enrichment (6-mer frequency, TF over GST control); with ETV7 it was 1.35 fold enrichment (6-mer frequency, TF over GST control); in the experiment with ELF5 it was 1.27 fold enrichment (6-mer frequency, TF over GST control). For the same sequence, the binding signal with ETV3 was 1.17 fold enrichment (6-mer frequency, TF over GST control); with ETV6 it was 1.42 fold enrichment (6-mer frequency, TF over GST control).
Regarding ACAATG, the binding signal with ERF is 1.12 fold enrichment (6-mer frequency, TF over GST control); with ETV3L, 1.03 fold enrichment (6-mer frequency, TF over GST control); in the experiment with ETS2, 1.09 fold enrichment (6-mer frequency, TF over GST control); with SPDEF, 1.03 fold enrichment (6-mer frequency, TF over GST control); in the experiment with ETV7 it was 1.12 fold enrichment (6-mer frequency, TF over GST control); with ELF5, 1.08 fold enrichment (6-mer frequency, TF over GST control). Further, the binding signal with ETV3 is 1.11 fold enrichment (6-mer frequency, TF over GST control); in the experiment with ETV6 it was 1.06 fold enrichment (6-mer frequency, TF over GST control).
Consider AAACGG, for which the binding signal with ERF is 1.17 fold enrichment (6-mer frequency, TF over GST control); with ETV3L, 1.23 fold enrichment (6-mer frequency, TF over GST control); with ETS2, 1.26 fold enrichment (6-mer frequency, TF over GST control); with SPDEF it was 1.25 fold enrichment (6-mer frequency, TF over GST control); with ETV7, 1.16 fold enrichment (6-mer frequency, TF over GST control); with ELF5 it was 1.25 fold enrichment (6-mer frequency, TF over GST control). In addition, the binding signal in the experiment with ETV3 is 1.26 fold enrichment (6-mer frequency, TF over GST control); with ETV6, 1.28 fold enrichment (6-mer frequency, TF over GST control).
As for CGCGTC, the binding signal with ERF was 1.37 fold enrichment (6-mer frequency, TF over GST control); with ETV3L, 1.26 fold enrichment (6-mer frequency, TF over GST control); in the experiment with ETS2 it was 1.24 fold enrichment (6-mer frequency, TF over GST control); with SPDEF, 1.31 fold enrichment (6-mer frequency, TF over GST control); in the experiment with ETV7, 1.25 fold enrichment (6-mer frequency, TF over GST control); with ELF5 it was 1.34 fold enrichment (6-mer frequency, TF over GST control). The binding signal in the experiment with ETV3 was 1.23 fold enrichment (6-mer frequency, TF over GST control); with ETV6, 1.29 fold enrichment (6-mer frequency, TF over GST control).
As for GCTTAT, the binding signal with ERF was 1.31 fold enrichment (6-mer frequency, TF over GST control); with ETV3L it was 1.23 fold enrichment (6-mer frequency, TF over GST control); with ETS2, 1.36 fold enrichment (6-mer frequency, TF over GST control); in the experiment with SPDEF, 1.43 fold enrichment (6-mer frequency, TF over GST control); with ETV7, 1.43 fold enrichment (6-mer frequency, TF over GST control); in the experiment with ELF5 it was 1.15 fold enrichment (6-mer frequency, TF over GST control). The binding signal is 1.2 fold enrichment (6-mer frequency, TF over GST control) with ETV3 and 1.23 fold enrichment (6-mer frequency, TF over GST control) in the experiment with ETV6.
Take TTTGGA: the binding signal is 1.2 fold enrichment (6-mer frequency, TF over GST control) with ERF; 1.21 fold enrichment (6-mer frequency, TF over GST control) with ETV3L; 1.19 fold enrichment (6-mer frequency, TF over GST control) with ETS2; 1.23 fold enrichment (6-mer frequency, TF over GST control) with SPDEF; 1.3 fold enrichment (6-mer frequency, TF over GST control) with ETV7; 1.15 fold enrichment (6-mer frequency, TF over GST control) with ELF5. Moreover, the binding signal with ETV3 is 1.19 fold enrichment (6-mer frequency, TF over GST control); with ETV6 it was 1.15 fold enrichment (6-mer frequency, TF over GST control).
Regarding ATCTCA, the binding signal was 1.07 fold enrichment (6-mer frequency, TF over GST control) with ERF; 1.13 fold enrichment (6-mer frequency, TF over GST control) with ETV3L; 1.14 fold enrichment (6-mer frequency, TF over GST control) with ETS2; 1.07 fold enrichment (6-mer frequency, TF over GST control) in the experiment with SPDEF; 1.15 fold enrichment (6-mer frequency, TF over GST control) in the experiment with ETV7; 1.09 fold enrichment (6-mer frequency, TF over GST control) in the experiment with ELF5. Besides, the binding signal with ETV3 was 1.13 fold enrichment (6-mer frequency, TF over GST control); in the experiment with ETV6, 1.11 fold enrichment (6-mer frequency, TF over GST control).
For the sequence ACCCGC, the binding signal with ERF was 1.27 fold enrichment (6-mer frequency, TF over GST control); in the experiment with ETV3L it was 1.34 fold enrichment (6-mer frequency, TF over GST control); with ETS2, 1.15 fold enrichment (6-mer frequency, TF over GST control); in the experiment with SPDEF, 1.16 fold enrichment (6-mer frequency, TF over GST control); with ETV7, 1.18 fold enrichment (6-mer frequency, TF over GST control); in the experiment with ELF5, 1.25 fold enrichment (6-mer frequency, TF over GST control). Moreover, the binding signal with ETV3 is 1.28 fold enrichment (6-mer frequency, TF over GST control); with ETV6 it was 1.32 fold enrichment (6-mer frequency, TF over GST control).
